Measurements as given in PubChem BioAssay AID1220 (Sanford-Burnham Center for Chemical Genomics, 2008).
Out of some 190,000 compounds screened, about 1,300 (0.68%) were called active. Cut-off read from the data, not from the text of the source: active = inhibition above about 50%; inactive = the rest. Only a selection was taken, and actives are over-represented in it overall.

molecular target: Mannose-6-phosphate isomerase (Homo sapiens) (UniProt P34949); assay: MPI inhibition at elevated mannose 6-phosphate – biochemical, fluorescence intensity, high mannose 6-phosphate, primary screen (AID 1220); settings: recombinant PMI enzyme, coupled fluorescence intensity; at 20 µM; stronger effect = higher value
Sequence (P34949 whole entry, looked up): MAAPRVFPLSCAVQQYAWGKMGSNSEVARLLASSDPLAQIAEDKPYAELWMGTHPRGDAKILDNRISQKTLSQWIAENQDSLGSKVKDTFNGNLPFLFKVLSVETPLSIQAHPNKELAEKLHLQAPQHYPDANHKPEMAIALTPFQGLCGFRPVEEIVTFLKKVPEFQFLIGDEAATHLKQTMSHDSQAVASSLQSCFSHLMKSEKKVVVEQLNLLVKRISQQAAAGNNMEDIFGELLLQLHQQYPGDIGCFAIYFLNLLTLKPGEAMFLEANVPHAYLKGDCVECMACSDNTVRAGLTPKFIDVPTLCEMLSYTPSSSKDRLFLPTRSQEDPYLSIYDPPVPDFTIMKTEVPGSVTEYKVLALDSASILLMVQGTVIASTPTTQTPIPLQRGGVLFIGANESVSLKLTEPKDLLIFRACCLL

Row | Compound | inhibition
1 | S=C(NCc1ccc2c(c1)OCO2)Nc1ccc2nsnc2c1 | 53.7% (active)
2 | N#CC1=C(N)N(c2ccccc2)C2=C(C(=O)CCC2)C1c1ccccc1 (stereo unspecified) | 51.2% (active)
3 | COc1cc(NC(=O)CSc2nc(C)c(C)c(C)n2)c(C)cc1[N+](=O)[O-] | -6.6% (inactive)
4 | CCOC(=O)/C(C#N)=C/c1ccc(OC)c(OC)c1 | 5% (inactive)
5 | O=C(Nc1cccc(NC(=O)c2cccs2)c1)c1cccnc1 | 50.8% (active)
6 | CCn1c(SCC(=O)N/N=C/c2cc(OC)c(O)c(OC)c2)nc2ccccc21 | -11% (inactive)
7 | CC(=O)c1c(C(C)=O)c(C)n(-c2cccc3cccnc23)c1C | -2.3% (inactive)
8 | O=S(=O)(Nc1cc(Sc2cccc3cccnc23)c(O)c2ccccc12)c1ccccc1 | 63.7% (active)
9 | O=C(N/N=C/c1ccco1)C1CC1c1ccccc1 (stereo unspecified) | 0.2% (inactive)
10 | CCCCCCNS(=O)(=O)c1ccc(OC)c(OC)c1 | 5.6% (inactive)
11 | O=C1CCC(C(=O)OC(C(=O)c2c[nH]c3ccccc23)c2ccccc2)=NN1 (stereo unspecified) | -1.8% (inactive)
12 | Oc1ccc(N=Cc2ccc(OCc3ccccc3)cc2)cc1 | 58.5% (active)
13 | Cc1c(N=c2scc(-c3ccccc3)n2C)c(=O)n(-c2ccccc2)n1C | -10.5% (inactive)
14 | Nc1nc(NCc2ccco2)nn1-c1ccccc1 | 2% (inactive)
15 | Nc1nc(F)cc(NCc2ccccc2)n1 | 10.5% (inactive)
16 | Nc1nc(-c2ccc(Cl)cc2)c(S(=O)(=O)c2ccccc2)s1 | -1.5% (inactive)
17 | Cc1cccc(N2CCN(C(=S)Nc3ccc4nc(N5CCN(C)CC5)cc(C)c4c3)CC2)c1C | 16.2% (inactive)
18 | CC(=O)Nc1ccc(NC(=O)CCC(=O)OCC(=O)c2ccc(C)c([N+](=O)[O-])c2)cc1 | -5.6% (inactive)
19 | O=C(CCNc1ccc(Br)cc1)c1cccc([N+](=O)[O-])c1 | 40.5% (inactive)
20 | C=CCn1c(C(C)NC(=O)c2ccccc2C)n[nH]c1=S (stereo unspecified) | 2.2% (inactive)
21 | O=C(C1=C(c2ccccc2)C(=O)c2ccccc2C1=O)c1ccccc1 | 71.6% (active)
22 | Cc1ccccc1NC(=O)c1c2c(nc3ccccc13)CCC2 | -4.6% (inactive)

Row | Compound | inhibition
23 | C=CCn1c(COc2ccccc2F)nnc1SCCN1C(=O)c2ccccc2C1=O | 10.7% (inactive)
24 | O=[N+]([O-])c1ccc(C2Nc3cccc4cccc(c34)N2)cc1 | 14.6% (inactive)
25 | Cc1ccccc1NC(=O)CC(O)(C(F)(F)F)C(F)(F)F | -6% (inactive)
26 | COc1ccc(Cl)cc1NC(=O)NC1CCCCC1 | -2.2% (inactive)
27 | Cc1cccc2cc(-c3nc4c(C)cccn4c3NCc3ccco3)c(=O)[nH]c12 | 1.7% (inactive)
28 | CSc1ccc(/C=C/c2ccc3cccc(O)c3n2)cc1 | 17.3% (inactive)
29 | CN1CCC(N2CCCC(C(=O)O)C2)CC1 (stereo unspecified) | -1.5% (inactive)
30 | C/C(=N\NC(=O)C(=O)Nc1ccc(C)cc1)c1ccncc1 | -7.3% (inactive)
31 | S=C(Nc1ccc2nccnc2c1)N1CCOCC1 | 69.2% (active)
32 | Cc1ccc2nc(-c3cccnc3)c(Nc3ccccc3C)n2c1 | 4.7% (inactive)
33 | COc1ccc(OC)c(NC(=O)Nc2ccccc2C)c1 | 1.9% (inactive)
34 | CCn1c(CSCc2ccc(Cl)cc2)n[nH]c1=S | -10.7% (inactive)
35 | Oc1c(Br)cc(Br)cc1C=Nc1ccc2c(c1)OCCO2 | 59.7% (active)
36 | CCCC1=[N+](CC(C)=O)CCn2c(C)ccc21 | -7.3% (inactive)
37 | O=C(Nc1cccc2nsnc12)c1ccc(-c2ccc(Br)cc2)o1 | 50.3% (active)
38 | CN(C)c1ccc(C=Nc2ccccc2)cc1 | -10.5% (inactive)
39 | CC(C)(C)NCc1cc2ccccc2[nH]c1=O | 6.8% (inactive)
40 | O=C(Oc1c(Cl)cc(Cl)c2cccnc12)N1CCOCC1 | 1.1% (inactive)
41 | CS(=O)(=O)N1CCC(Oc2ccccc2C(=O)NC(C2CC2)C2CC2)CC1 | 2.8% (inactive)
42 | CCN(CC)c1ccc(N=Cc2ccccc2[N+](=O)[O-])cc1 | 64.4% (active)
43 | CC(CNc1ccccc1O)C(=O)O (stereo unspecified) | 64.7% (active)
44 | COc1ccc(CNC(=S)Nc2cccc(C)c2)cc1 | 7.5% (inactive)

Row | Compound | inhibition
45 | CCOC(=O)c1c(C)oc2c1C(=O)c1ccccc1C2=O | -16.2% (inactive)
46 | CC1CCN(C(=O)Nc2ccc3nsnc3c2)CC1 | 62% (active)
47 | CC(C)(C)c1ccc(NC(=O)COC(=O)CCN2C(=O)c3cccc([N+](=O)[O-])c3C2=O)cc1 | 3.2% (inactive)
48 | CCOC(=O)C1(Cc2ccc(Cl)cc2)CCN(CCCn2cccn2)CC1 | 3.5% (inactive)
49 | NC(=O)C1CCN(c2ncccc2[N+](=O)[O-])CC1 | -3.3% (inactive)
50 | Cc1nc(SCC(=O)c2ccc(F)cc2)n[nH]1 | 12.9% (inactive)
51 | NNc1ccc2c(C(F)(F)F)cc(C(F)(F)F)nc2n1 | -7.7% (inactive)
52 | O=C(O)CN1C(=O)/C(=C/c2ccsc2)SC1=S | -5.3% (inactive)
53 | CC(=O)Nc1ccc2nc(NC(=O)COc3ccc([N+](=O)[O-])cc3)sc2c1 | 9.4% (inactive)
54 | COc1ccc(C(=O)Cn2c(Br)nc3c2c(=O)n(C)c(=O)n3C)cc1 | -3% (inactive)
55 | CC(C)C(c1nnnn1Cc1ccc(F)cc1)N1CCN(C2CCCC2)CC1 (stereo unspecified) | 3% (inactive)
56 | CCOc1ccc(C(Nc2cccnc2)c2cc(Cl)c3cccnc3c2O)cc1 (stereo unspecified) | 66% (active)
57 | Nc1[nH]ncc1-c1ccc(Cl)cc1 | -1.5% (inactive)
58 | CCOC(=O)C1CCN(C(=O)c2ccc3c(c2)OCO3)CC1 | 11.2% (inactive)
59 | CCCCOc1ccc(Br)cc1CSC(=N)N | -4.3% (inactive)
60 | O=C(Nc1ccc(Cl)cc1)N(Cc1nnc2n1CCCCC2)c1ccccc1 | -8.1% (inactive)
61 | C=CCn1c(N)c(C(=O)NCC2CCCO2)c2nc3ccccc3nc21 (stereo unspecified) | 57% (active)
62 | OC(c1ccccc1)c1nc2ccccc2s1 (stereo unspecified) | 6% (inactive)
63 | O=C(COc1cccnc1[N+](=O)[O-])NCc1cccs1 | 3% (inactive)
64 | O=C(CCn1c(=O)sc2ccccc21)NCc1cccs1 | -0.4% (inactive)
65 | O=C1NC(c2ccc(-c3ccccc3[N+](=O)[O-])o2)C(C(=O)c2ccc(Cl)cc2)C(O)(C(F)(F)F)N1 (stereo unspecified) | 50.3% (active)
66 | CC(C)c1ccc(C(=O)CSc2n[nH]c(-c3ccncc3)n2)cc1 | 4.3% (inactive)
